# Reference: publication PMC5540273 (PLoS ONE, 2017)
# Tests used:
# Settings in all cases: concentration: 1 μM, replicates: in singlicate; n = 1
# [1] = system: T1, ERK5
# T1 construct: gene MAPK7
# [2] = system: T2, ERK8
# T2 construct: gene MAPK15
# [3] = system: ERN1
# [4] = system: T3, FAK
# T3 construct: gene PTK2
# [5] = system: FER
# [6] = system: FES
# [7] = system: FGFR1
# [8] = system: FGFR2
# [9] = system: FGFR3
# [10] = system: FGFR4
# [11] = system: FGR
# [12] = system: FLT1
# [13] = system: FLT3-autoinhibited
# [14] = system: FLT3
# [15] = system: FLT4
# [16] = system: FRK
# [17] = system: FYN
# [18] = system: GAK
# [19] = system: T4, GCN2(Kin.Dom.2,S808G)
# T4 construct: gene EIF2AK4
# [20] = system: GRK1
# 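Note: KINOMEscan kinase panel screen.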
Structure (SMILES),%Inh [1] [%],%Inh [2] [%],%Inh [3] [%],%Inh [4] [%],%Inh [5] [%],%Inh [6] [%],%Inh [7] [%],%Inh [8] [%],%Inh [9] [%],%Inh [10] [%],%Inh [11] [%],%Inh [12] [%],%Inh [13] [%],%Inh [14] [%],%Inh [15] [%],%Inh [16] [%],%Inh [17] [%],%Inh [18] [%],%Inh [19] [%],%Inh [20] [%]
CN1C(=O)C(Nc2cc(Cl)c(O)c(Cl)c2)=C(c2ccc(Cl)cc2)C1=O [SB-404321],0,0,0,0,0,0,0,0,9,0,0,0,0,0,0,0,0,0,6,0
CC(C)(C)c1ccc(C(=O)Nc2cn3cc(-c4ccccc4)ccc3n2)cc1,0,20,26,0,0,0,0,1,7,0,0,0,0,35,0,10,0,0,8,25
COc1cc2ncn(-c3cc(OCc4ccncc4)c(C(N)=O)s3)c2cc1OC [GSK336313],0,0,23,0,24,0,0,0,7,2,28,19,0,0,17,0,35,17,0,0
CCS(=O)c1ccc(-c2coc3ccc(-c4nnc(C)o4)cc23)cc1 (stereo not drawn),0,0,16,0,11,7,9,10,7,0,0,0,0,0,0,5,0,0,0,5
COc1cc(Nc2nccc(N3CCC(NC(=O)C4COc5ccccc5O4)C3)n2)cc(OC)c1OC (stereo not drawn) [GSK1379761],0,0,2,0,17,0,3,30,9,0,33,23,0,37,25,3,29,37,0,0
O=C(NCCNc1ccnc(Nc2ccc(F)cc2)n1)Nc1ccc2c(c1)OCO2 [GSK1379882],2,0,30,0,0,0,0,0,2,0,0,0,12,0,9,0,34,14,0,0
Nc1n[nH]c2ncc(-c3ccccc3)cc12 [SB-517081],0,0,9,0,0,0,0,0,2,18,28,7,49,72,0,15,26,70,52,0
Cc1ccc(Oc2ccc(Nc3ncnc4cc[nH]c34)cc2C)cn1,5,0,21,8,15,23,10,0,4,11,29,92.5,23,3,0,12,0,10,0,9
Cc1cc(Nc2nc(-c3cccc(C)n3)nc3ccccc23)ccn1 [GW872411],3,13,0,0,0,0,12,0,0,0,0,0,0,7,0,0,0,0,0,13
COc1ccc(-c2cc3c(C)nc(N)nc3n([C@H]3CC[C@H](OCCO)CC3)c2=O)cn1,12,0,0,0,13,1,7,0,0,0,14,11,0,0,0,0,0,0,0,0
O=C(Nc1ccc2c(c1)OCO2)NC1CCN(c2ccnc(NCc3ccc(F)cc3)n2)CC1 [GSK1379859],0,0,0,0,8,0,4,0,0,0,9,15,0,0,9,0,31,4,1,0
O=C1NC(=O)C(c2ccccc2)=C1Nc1cccc(O)c1 [SB-390534],0,0,0,0,0,0,11,0,10,1,0,2,5,26,0,0,0,11,0,13
O=C(Nc1n[nH]c2nc(-c3ccccc3)c(Cl)cc12)C1CC1 [SB-734909],0,0,24,0,0,0,0,4,5,0,13,9,16,2,0,0,0,0,0,37
Nc1ncnc2c1ncn2-c1cccc2ccccc12 [SKF-97184],0,9,0,0,0,0,12,0,0,0,6,0,0,0,10,0,0,0,0,31
Cl.c1ccc(Cn2cnc3cc(Nc4ncnc5ccccc45)ccc32)cc1 [GW272142],1,0,1,0,21,0,0,0,14,3,23,16,0,0,3,0,10,0,0,0
Cc1c(Cn2c(C)nn3c(=O)cc(N4CCO[C@H](C)C4)nc23)cccc1C(F)(F)F [GSK2373690],0,0,10,0,20,0,5,1,18,3,0,22,0,0,0,35,14,52,3,0
COc1ccc(-c2coc3ccc(-c4nnc(SCc5cccc(C#N)c5)o4)cc23)cc1,0,14,11,0,10,7,11,13,17,17,0,0,10,13,0,0,5,12,0,9
O=C(Nc1n[nH]c2nc(-c3ccccc3)c(Br)cc12)C1CC1 [SB-708998],100,15,0,0,7,0,14,0,13,5,8,25,8,1,26,0,26,11,0,0
COc1cc2nccc(Nc3cccc(Oc4ccccc4)c3)c2cc1OC.Cl [GW284543],26,13,8,23,30,4,17,26,6,8,25,24,10,6,38,0,36,0,0,0
COC(=O)c1c(-c2ccccc2)c2cc(C)ccc2c(=O)n1Cc1ccccc1,0,0,0,0,0,0,0,0,0,0,2,0,13,0,0,0,0,0,0,0
CCC(=O)c1c(-c2ccccc2)c2cc(Cl)ccc2c(=O)n1Cc1cc(S(C)(=O)=O)n(CCC(C)(C)O)n1,15,0,18,10,10,5,0,22,29,8,11,29,2,0,15,13,10,8,0,8
